Assay outcomes from PubChem.
TR-FRET SRC-2 ct – TR-FRET artefact, counter-screen to PPARgamma/SRC-2 agonist assay; hits give high values; TR-FRET ratio at 8 µM; 200,000 tested, 0.4% active; AID 1049
PPARg SRC3 recr – PPARgamma-driven SRC-3 recruitment agonism; 200,000 tested, 0.26% active; activation, % at 8 µM; P37231; biochemical PPARgamma/SRC-3 coactivator recruitment assay; in the data active = activation above about 23%;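 note: 0% = DMSO and 100% = reference agonist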
Target sequence (P37231 whole entry, looked up): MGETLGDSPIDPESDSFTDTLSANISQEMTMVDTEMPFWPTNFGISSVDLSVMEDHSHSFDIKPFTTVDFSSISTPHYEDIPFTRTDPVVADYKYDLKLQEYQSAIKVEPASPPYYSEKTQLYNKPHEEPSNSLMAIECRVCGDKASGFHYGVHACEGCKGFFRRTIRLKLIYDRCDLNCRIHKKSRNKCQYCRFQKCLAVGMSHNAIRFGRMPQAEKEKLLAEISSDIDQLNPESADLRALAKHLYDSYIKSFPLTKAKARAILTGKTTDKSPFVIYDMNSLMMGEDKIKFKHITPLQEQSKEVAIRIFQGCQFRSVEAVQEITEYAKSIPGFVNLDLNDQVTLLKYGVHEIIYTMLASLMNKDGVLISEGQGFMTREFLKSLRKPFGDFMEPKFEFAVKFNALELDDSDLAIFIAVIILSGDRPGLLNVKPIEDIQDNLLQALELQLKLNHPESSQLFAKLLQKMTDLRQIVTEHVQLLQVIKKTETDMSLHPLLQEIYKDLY
SRC3 TRFRET art – TR-FRET artefact, counter-screen to PPARgamma/SRC-3 agonist assay | 99,000 tested, 0.39% active | TR-FRET ratio at 8 µM | PPARgamma/SRC-3 format; hits give high values | AID 1048
SRC1 TRFRET art – counter-screen for PPARgamma SRC-1 recruitment agonists: TR-FRET artefact | TR-FRET detection artefact counter-screen, emission ratio; hits give high values | TR-FRET ratio at 8 µM | 99,000 tested, 0.34% active; in the data active = TR-FRET ratio above about 2300
PPARg SRC-1 ag – PPARgamma-driven SRC-1 recruitment agonism; PPARgamma-SRC-1 coactivator recruitment biochemical assay; activation, % at 8 µM; P37231; 200,000 tested, 0.41% active; in the data active = activation above about 19%;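 note: 0% = DMSO and 100% = reference agonist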
PPARg SRC2 recr – agonists of SRC-2 recruitment by human PPARgamma. PPARgamma LBD-SRC-2 recruitment, biochemical. activation, % at 8 µM. 200,000 tested, 0.34% active; in the data active = activation above about 22%;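 note: 0% = vehicle and 100% = reference agonist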
* hit, by the source's call; . = not tested or not shown. The list is not random: actives were taken first. Their share in the collection is about 0.9%. Cut-off read from the data, not from the text of the source, unless noted: active = TR-FRET ratio above about 2000; inactive = the rest.

SMILES	TR-FRET SRC-2 ct	PPARg SRC3 recr	SRC3 TRFRET art	SRC1 TRFRET art	PPARg SRC-1 ag	PPARg SRC2 recr
Cc1nc(SCC(=O)Nc2ccc(F)cc2)c(C#N)c(C)c1CC(=O)c1ccc(Br)cc1	1535	8	.	.	22*	8
COc1cccc(-c2nc(=S)c3c(o2)CCCC3)c1	1593	6	1536	1897	6	1
O=C(CSc1nnc(-c2cccs2)n1-c1ccccc1)N1CCc2ccccc21	1416	-4	.	.	30*	6
O=C(O)CCCC(=O)Nc1cc([N+](=O)[O-])ccc1O	1558	5	1851	1819	22*	2
O=C(Nc1nc(-c2cccs2)cs1)c1cccc(S(=O)(=O)N2CCCCCC2)c1	2098*	-1	.	.	3	2
COc1ccc(C(=O)N=c2sc3ccccc3n2C)cc1OC	1578	4	1605	4952*	168*	-2
COc1ccc(NC2=NC(=S)N(c3ccccc3C)C23CCCCC3)cc1	1465	6	.	.	1	2
CCCOc1cccc(C(=O)Nc2cccnc2)c1	1769	2	.	.	7	4
O=C1NC2(CCCC2)N=C1c1ccc(Cl)cc1	1415	-8	.	.	4	-2
CCn1c(O)c(/C=C2\C=Nc3ccccc32)sc1=Nc1ccccc1	1406	6	.	.	1	4
CCSc1oc(-c2ccccc2)nc1S(=O)(=O)c1ccccc1	1802	10	.	.	0	14
COc1ccc2c(Cl)c(C(=O)NN)sc2c1	1487	3	.	.	-1	0
Cc1cc2nc(C)c(=O)n(C)c2cc1C	1486	2	1504	1800	-2	-1
CCOC(=O)C1=C(C)Nc2ccccc2N=C1NC(=O)C(c1ccccc1)c1ccccc1	1768	3	2077*	2300	4	10
CCOC(=O)c1c(NC(=O)C2=C(C)NC(=S)NC2c2ccc(F)cc2)sc(C)c1C (stereo not drawn)	1612	1	1671	1845	1	7
CCOC(=O)c1sc(=NC(=O)c2ccccc2)n(C)c1C	2392*	6	2902*	2795*	3	8
COc1ccc(-c2cc(=O)c3ccccc3s2)cc1	1505	0	.	.	0	-4
CCOC(=O)CSc1c(-c2ccc(Cl)cc2)[nH]c2ccccc12	1904	12	2441*	2190	14	15
Cc1ccc(OCC(=O)NNC(=O)CSc2ncnc3sc(C)c(C)c23)cc1	1470	-1	1392	1797	1	-2
CCN(CC)S(=O)(=O)c1ccc(NC(=O)c2cc(-c3cccs3)nc3ccccc23)cc1	1711	4	1556	1867	2	-2
CN1CCS/C1=C\C=C1/SC(=S)N(CC(=O)O)C1=O	1733	9	1783	2228	24*	6
CCCCC(=O)Nc1nc2ccc3nc(C)sc3c2s1	1978*	0	.	.	-4	7
Cc1ccc(-n2c(N)c(C(=O)N3CCN(C)CC3)sc2=S)cc1	1307	30*	.	.	3	-4
C=CCN1C=CC(=C/C=C(/C#N)C(=O)OCC)C=C1	1483	2	.	.	26*	3
CC(C)OCCCNC(=S)NNC(=O)c1ccc(Cl)c(Cl)c1	1499	-1	1313	1567	6	-6
SMILES	TR-FRET SRC-2 ct	PPARg SRC3 recr	SRC3 TRFRET art	SRC1 TRFRET art	PPARg SRC-1 ag	PPARg SRC2 recr
Cn1cc(C(=O)C(=O)N2CCN(c3ccccc3)CC2)c2ccccc21	1616	-1	1452	1627	-5	-5
CC(C)c1ccccc1-n1c(SCC(=O)c2ccc3c(c2)NC(=O)CO3)nc2ccccc2c1=O	2160*	11	2760*	2916*	0	-1
CCCCN(CC)CCCNC(=O)CC1Nc2ccccc2NC1=O (stereo not drawn)	1542	13	.	.	11	22*
Cc1ccc2cc(C#N)c(NCc3ccccc3)nc2c1	1722	18	2317*	2504*	19	17
Cc1cccc(N2CCN(C(=S)c3ccc(-c4ccccc4[N+](=O)[O-])o3)CC2)c1	1746	3	1768	1970	-4	-1
Cc1ccc(-c2[nH]c3ccccc3c2SCCNC(=O)c2ccc(S(=O)(=O)N3CCOCC3)cc2)cc1	2560*	10	2709*	3343*	6	8
CC1(C)CC(=O)C(C=Nc2ccccc2C(=O)O)=C(O)C1	1972*	4	.	.	6	0
O=C(CSc1nc(C2CC2)nc2ccccc12)N1c2ccccc2Sc2ccc(C(F)(F)F)cc21	1994*	3	.	.	-1	-1
COc1cccc(/C=c2/s/c(=C(\C#N)C(=O)N3CCOCC3)n(-c3ccccc3)c2=O)c1	1688	48*	.	.	6	4
CCOc1ccccc1NC(=S)N1CCN(c2nc(-c3ccc(F)cc3)cs2)CC1	2063*	14	2234*	2465*	6	11
O=C(Nc1ccc2oc(-c3ccncc3)nc2c1)c1c(F)c(F)c(F)c(F)c1F	1536	9	.	.	48*	-2
O=C(CSc1ccc(Br)c2cccc(Cl)c12)Nc1ccc(S(=O)(=O)Nc2nccs2)cc1	1982*	12	2321*	2830*	30*	10
Cc1[nH]nc2c1C(c1ccc(-c3ccc(Cl)cc3)o1)C(C#N)=C(N)O2 (stereo not drawn)	1664	4	1758	1928	7	23*
CN(Cc1ccccc1)S(=O)(=O)c1ccc(Cl)nc1	1574	12	.	.	6	3
CC(=O)c1ccc(S(=O)(=O)N2CCCC2)cc1	1610	-11	.	.	-1	1
COC(=O)C(O)(NC(=O)OCc1ccccc1)C(F)(F)F (stereo not drawn)	1355	-5	1687	1487	0	-3
O=C(Nc1nc2ccccc2[nH]1)c1ccc(Cl)c([N+](=O)[O-])c1	1423	3	1355	1665	-5	-6
CCN(C(=O)c1ccco1)c1nc(CC(=O)Nc2ccc(Cl)cc2)cs1	1541	4	.	.	-2	-6
CCC(=O)Nc1ccc(C(=O)N/N=C/c2ccc([N+](=O)[O-])cc2)cc1	1712	7	1554	2345*	11	4
N#Cc1c(N)nc(SCC(=O)NC2CCCCC2)c(C#N)c1-c1ccc(Cl)cc1	1518	2	.	.	43*	4
CCCCSc1nnc([C@H](C)NC(=O)OC(C)(C)C)o1	2298*	-7	.	.	1	39*
O=C(Nc1nc(-c2cccs2)cs1)c1ccc(S(=O)(=O)N2CCCC2)cc1	2064*	4	.	.	-5	0
CCOc1cc(/C=N/NC(=O)c2ccc(O)cc2)ccc1Oc1nc(Cl)ncc1F	1608	5	1632	2558*	13	9
CCN(CC)C(=O)c1cn(-c2ccccc2)nc1-c1ccc2c(c1)OCCO2	1980*	6	1746	1844	9	5
O=C(CSc1ncnc2c1oc1ccccc12)Nc1nccs1	1614	3	1569	1953	0	14
Cn1c(=O)c2[nH]c(-c3ccccc3)c(O)c2n(C)c1=O	1679	11	1758	2338*	8	10
O=c1c(Cl)nc2cc(Cl)ccc2n1CCNc1ncc(C(F)(F)F)cc1Cl	1553	-6	.	.	32*	3
CC(=O)N1CC(=O)N=C1SCC(=O)Nc1nc(-c2ccccc2)c(-c2ccccc2)s1	1758	10	1929	2356*	17	18
C/C=C/c1c(F)c(F)c(Oc2ccc(C(=O)O)cc2)c(F)c1F	1548	-7	.	.	-4	-7
